Records with an inconclusive call do not appear. The source made the active and inactive calls. Calls follow the shape of the dose curve; as a rule, active = well fitted curve in either direction with a large enough effect (not every such curve was filed as active); inconclusive = small, poorly fitted or top-dose-only effect, or another doubt; inactive = flat fitted curve, though single readings scatter.
Test: AP1 Signaling Pathway (AID 357)
Settings: ME-180 (cervical carcinoma) AP-1-bla reporter, EGF-induced, beta-lactamase ratio, 5 h; at 17.2 µM (top of the series) unless noted
How it was run: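 Cells are seeded overnight, exposed to compound titrations and an EC50 level of EGF for 5 hours at 37 °C, then loaded with CCF4 dye for 2.5 hours. Beta-lactamase activity under the AP-1 element is read as a blue/green ratio.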
% is scaled to controls: 0 for no effect and ±100 for the full control effect.

Activity change, negative = inhibition, inactive:
CCOC(=O)c1c2c(c(=S)n(-c3ccccc3)c1N)CCC2 -21.8%, CC1(C)Cc2c(sc3nc4n(c(=N)c23)CCCCC4)CO1 19.2%, COc1ccc(-c2oc3ncn4nc(COc5ccccc5)nc4c3c2-c2ccc(OC)cc2)cc1 -11.5%, C/C(=N\O)c1ccc2[nH]ccc2c1 2.69%, CC(C)c1nc(NCCN2CCOCC2)c(C#N)c2c1COC(C)(C)C2 -27%, CC(C)OC(=O)C(C#N)c1nc2ccccc2nc1N1CCN(Cc2ccc3c(c2)OCO3)CC1 (configuration not stated) -10.5%, CCCCOc1ccc(C(=O)OC2CC(C)N(C)CC2C)cc1 (configuration not stated) 5.59%, Cc1ccc(N2C(=O)CC(N(O)C3CC(=O)N(c4ccc(C)cc4)C3=O)C2=O)cc1 (configuration not stated) -20.5%, COC(=O)c1sc2nc(N3CCCCC3)c3c(c2c1N)CC(C)(C)N(C)C3 21%, CN1CCN(CCC(=O)N2c3ccccc3Sc3ccc(Cl)cc32)CC1 12.7%, Brc1ccc(-c2cnc3n2CCCC3)cc1 1.22%, O=C(c1ccc(F)cc1)N1CCC(N2CCCCCC2)CC1 -5.56%, C=CC[N+](C)(C)CCCNC(=O)/C=N/O 6.86%, CC1(C)C2CCC1(C)C(NC(=O)CCN1CCCCC1)C2 (configuration not stated) 6.22%, Cc1cc(C)n(C2CCCCC2OC(=O)c2ccccc2)n1 (configuration not stated) 7.47%, CCOc1ccc(N2C(=O)CC(N)C2=O)cc1 (configuration not stated) -19.2%, c1ccc(C2Nc3ccccc3-c3nc4ccccc4n32)nc1 (configuration not stated) -3.28%

From PubChem BioAssay (NCATS)
